Source: PubChem (National Center for Advancing Translational Sciences (NCATS))
This is a sample that favours compounds with a hit; in the whole collection about 18% have one here.
DT40 TDP1 CPT: DT40-hTDP1 cell growth loss with CPT | chicken DT40 Tdp1-/-;hTDP1 cells + 20 nM CPT, ATP luminescence, 48 h | Potency, µM (doses to about 46.2 µM), without a hit: at the top dose activity change, negative = growth inhibition, actives largely listed as inhibitors | 420,000 compounds, 12% hits | AID 686979; also: nearly all actives have a fitted effect of over 55% in size
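Chicken DT40 Tdp1-/- cells complemented with human TDP1, 400 cells/well, exposed to compounds plus 20 nM camptothecin for at least 48 h at 37 C; viability read as ATP content by CellTiter-Glo luminescence.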
DT40 TDP1 no CPT: qHTS for Inhibitors of human tyrosyl-DNA phosphodiesterase 1 (TDP1): qHTS in cells in absence of CPT; DT40 Tdp1-/- hTDP1 cells, no CPT, ATP luminescence, 48 h; Potency, µM (doses to about 46.2 µM), for the others: top-dose activity change, negative = growth inhibition, usual class: inhibitors; 420,000 compounds, 15% hits; AID 686978, 2013; also: nearly all actives have a fitted effect of over 55% in size
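Seeded 400 DT40-hTDP1 cells/well (vehicle DMSO, no 20 nM CPT); pinned compounds; ≥48 hr at 37 °C; CellTiter-Glo luminescence as viability measure.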
TDP1 inh: blocks human tyrosyl-DNA phosphodiesterase 1. Q9NUW8. recombinant TDP1, AlphaScreen DNA substrate cleavage. Potency, µM (series often up to 130 µM), without a hit: at the highest dose activity change, negative = inhibition, usual class: inhibitors. 350,000 compounds, 0.28% hits; also: nearly all actives have a fitted effect of over 40% in size
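AlphaScreen read-out: signal falls as enzyme removes the 3' tyrosine-FITC from a 5'-biotinylated DNA oligo (15 nM, 5 min, RT). Enzyme was E. coli-made recombinant Tdp1 at 1 nM, exposed to compound for 15 min beforehand; beads 10 ug/ml, 10 min.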
VDR inhibitor: vitamin D3 receptor (human) inhibition | VDR-SRC2-3 peptide fluorescence polarization, 2 h | Potency, µM, for inactives: max response, negative = inhibition, hits mostly inhibitors | 400,000 compounds, 0.93% hits | AID 504847
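Reagent solutions, kept cold and dark, are dispensed first; compounds are then pinned in at 23 nl, plates briefly spun, and incubated 2 h at ambient temperature. Inhibition of VDR–SRC2-3 peptide binding is read by fluorescence polarization.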
PLK1 PBD block: PLK1 (human) polo-box domain binding inhibition; AID 720504; Plk1 PBD binding of FITC phosphopeptide, fluorescence polarization; Potency, µM, without a hit: max response, negative = inhibition, most hits filed as inhibitors; 360,000 compounds, 2.8% hits; also: series mostly up to about 57 µM; nearly all actives have a fitted effect of over 65% in size
KAT2A inh: blocks human GCN5L2 histone acetyltransferase. 390,000 compounds, 0.21% hits. Potency, µM (highest dose often 58.9 µM), without a hit: top-dose activity change, negative = inhibition, actives largely listed as inhibitors. Q92830. GCN5L2 HAT assay, ThioGlo1 CoA-SH fluorescence. AID 504327
Target sequence (Q92830 whole entry, looked up): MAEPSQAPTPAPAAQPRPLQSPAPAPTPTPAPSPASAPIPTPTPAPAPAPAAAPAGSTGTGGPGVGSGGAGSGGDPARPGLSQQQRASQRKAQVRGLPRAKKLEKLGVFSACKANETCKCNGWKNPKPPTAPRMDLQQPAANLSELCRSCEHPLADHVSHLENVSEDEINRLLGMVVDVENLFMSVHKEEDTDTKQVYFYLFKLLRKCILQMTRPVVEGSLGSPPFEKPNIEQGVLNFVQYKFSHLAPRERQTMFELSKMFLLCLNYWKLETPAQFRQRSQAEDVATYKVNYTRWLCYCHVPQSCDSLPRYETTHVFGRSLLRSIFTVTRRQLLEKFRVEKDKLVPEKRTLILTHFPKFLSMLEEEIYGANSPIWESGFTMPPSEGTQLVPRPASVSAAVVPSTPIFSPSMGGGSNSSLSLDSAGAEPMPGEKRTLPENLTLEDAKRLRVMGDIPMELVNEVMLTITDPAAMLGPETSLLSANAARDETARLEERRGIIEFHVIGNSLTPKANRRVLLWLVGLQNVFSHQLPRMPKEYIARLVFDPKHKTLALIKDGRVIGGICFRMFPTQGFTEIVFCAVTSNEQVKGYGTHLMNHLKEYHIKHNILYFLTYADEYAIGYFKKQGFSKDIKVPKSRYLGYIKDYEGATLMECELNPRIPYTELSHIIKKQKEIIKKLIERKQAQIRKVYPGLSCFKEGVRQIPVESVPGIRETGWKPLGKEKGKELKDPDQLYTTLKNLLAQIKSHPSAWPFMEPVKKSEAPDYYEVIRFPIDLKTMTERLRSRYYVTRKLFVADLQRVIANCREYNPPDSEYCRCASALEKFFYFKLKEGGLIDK
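Fluorescence readout, Ex340nm/Em540nm: ThioGlo1 (50uM final) reacts with free CoA thiol released as 20nM GCN5L2 acetylates H3(1-25) peptide (75uM) using acetyl-CoA (70uM). Compound and enzyme sat 15 min beforehand; 20 min room-temperature reaction.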
Starred values were filed as active, the others as inactive; ? = inconclusive; nt = no result given; [ ] = dose if it differs, or a comment. Calls follow the shape of the dose curve; as a rule, active = well fitted curve in the direction sought with a large enough effect; inconclusive = small, poorly fitted or top-dose-only effect, or another doubt; inactive = no such curve, though single readings can be large; an effect the other way counts as inactive or inconclusive. % is scaled to controls: 0 for no effect and ±100 for the full control effect; potency is read from the fitted curve at half-maximal effect.

SMILES	DT40 TDP1 CPT	DT40 TDP1 no CPT	TDP1 inh	VDR inhibitor	PLK1 PBD block	KAT2A inh
CC1CCN(S(=O)(=O)c2ccc3nc(NCc4ccc(N(C)C)cc4)ccc3c2)CC1	23.1µM*	11.6µM*	10.5%	-2.0%	nt	1.2%
Cc1noc(C)c1C(=O)N1CCC2(CC1)CN(Cc1cc(C(F)(F)F)cc(C(F)(F)F)c1)C2	-3.7%	-10.8%	nt	-19.9%	nt	-6.3%
Cc1cccc(OC(=O)c2cncc(Br)c2)c1	-23.9%	9.1%	-1.2%	-15.9%	26.7µM*	-4.9%
Fc1cc(F)c2ncc3c(-c4ccccc4)nn(-c4cccc(Cl)c4)c3c2c1	-8.7%	-2.4%	-2.3%	-1.8%	nt	-4.4%
CC(C)CN(Cc1cc(=O)oc2cc3c(cc12)CCCC3)CC(C)C	?	20.6µM*	2.7%	-10.2%	-6.0%	-31.6%
Cc1ccc(C)c(CSC2=NN3CCCC(=O)N=C3S2)c1	?	16.4µM*	nt	5.8%	-4.4%	1.1%
C[C@H](N)C(=O)N[C@@H](Cc1ccc(F)cc1)C(=O)N[C@@H](CCCN=C(N)N)C(=O)N[C@@H](CC1CCCCC1)C(=O)N[C@@H](CCCCN=C(N)N)C(=O)N[C@@H](Cc1ccc(O)cc1)C(N)=O	nt	nt	14.1%	7.3%	nt	-16.1%
O=C(COc1ccccc1)N1CCCC1	-1.6%	2.5%	6.3%	-7.2%	-12.5%	0.2%
Cc1ccc2c(C)c(C(=O)NCC(c3ccc(Cl)cc3)N3CCOCC3)oc2c1 (centres undefined)	14.6µM*	11.6µM*	1.6%	1.1%	nt	-12.9%
O=C(c1cccs1)N1CCCC(c2ccccc2)C1 (centres undefined)	-0.1%	18.4µM*	0.0%	-10.7%	-6.2%	-6.7%
O=C(CCl)Nc1cn(-c2ccccc2)nc1-c1ccc(F)cc1	4.61µM*	3.66µM*	5.3%	-8.1%	-6.5%	-4.8%
COC(=O)c1cc(NC(=O)CN(c2ccc(OC)cc2)S(=O)(=O)c2ccc(F)cc2)ccc1Cl	18.4µM*	18.4µM*	7.2%	18.9%	0.7%	-12.1%
COc1ccc(C(=O)Nc2ccccc2N2CCOCC2)cc1S(=O)(=O)N1CCCC1	?	18.4µM*	2.5%	-7.0%	3.8%	-5.2%
COC(=O)NC(CC(C)=O)c1ccccc1 (centres undefined)	nt	nt	4.8%[21 µM]	nt	nt	nt
Cc1ccc(CNC(=O)CN2C(=O)C3CCCCN3c3ccc(C(=O)N4CCCC4)cc32)cc1 (centres undefined)	-7.5%	-7.5%	4.1%	5.4%	nt	-2.7%
Cc1ccc(NC2(c3ccccc3)C(=O)c3ccccc3C2=O)cc1F	-2.1%	-21.3%	2.1%[12.3 µM]	0.4%	nt	-13.7%
Cc1ccc(N=Cc2cc3c(cc2O)OC(N)=C(C#N)C3c2ccccc2)cc1 (centres undefined)	?	16.4µM*	8.1%	-19.9%	3.7%	-25.1%
Cc1cc2nn(-c3ccc(F)cc3)nc2cc1NC(=O)c1cccc2ccccc12	nt	nt	1.9%	-8.9%	nt	-4.2%
NC(=O)CC(NC(=O)c1ccccc1)c1ccc(NCCc2ccc(Cl)cc2)c([N+](=O)[O-])c1 (centres undefined)	?	?	7.5%	-13.5%	-9.7%	3.3%
COCCCNCCCCOc1ccccc1-c1ccccc1	20.6µM*	14.6µM*	-4.3%	13.5%	-1.2%	1.9%
c1ccc2c(N3CCCCCC3)nc(CN3CCCCC3c3nccs3)nc2c1 (centres undefined)	-4.5%[9.04 µM]	?	nt	nt	nt	nt
CCN1CCN(C(=O)c2cnn(-c3cccc(C)c3)c2C2CCN(C(=O)OC(C)(C)C)CC2)CC1	20.6µM*	?	2.1%	6.4%	nt	13.1%
COc1ccccc1OCCNc1nc2c(c(=O)n(C)c(=O)n2C)n1C	29.1µM*	18.4µM*	-2.2%	?	18.9µM*	0.9%
CCOC(=O)N1CCN(c2nc(-c3ccco3)cc(C(F)(F)F)n2)CC1	?	?	0.0%	-4.5%	-11.0%	3.98µM*
COc1cccc(N2CCN(C(=S)Nc3ccccc3OC)CC2)c1	19.3%	-7.5%	nt	-15.1%	-2.4%	-3.9%
SMILES	DT40 TDP1 CPT	DT40 TDP1 no CPT	TDP1 inh	VDR inhibitor	PLK1 PBD block	KAT2A inh
Cc1cc(O)ccc1Nc1nc2ccccc2nc1Nc1ccc(O)cc1C	8.2µM*	5.17µM*	5.8%	-6.5%	?	-4.7%
O=C(Nc1ccc2oc(-c3cccnc3)nc2c1)c1ccc(-c2ccccc2OC(F)(F)F)o1	10.3µM*	9.2µM*	5.7%[2.28 µM]	-18.5%	nt	-8.0%
COc1ccc(Oc2ncc3nc(C)c(=O)n(-c4ccc(OC)cc4)c3n2)cc1	0.3%	?	nt	11.3%	nt	-6.0%
COc1ccccc1N(C)S(=O)(=O)c1ccc(C(=O)NC(C)c2ccccc2)cc1 (centres undefined)	?	?	0.6%	12.3%	-4.8%	2.5%
CC(C)(CO)[C@@H](O)C(=O)NCCCO	-17.5%	5.3%	4.3%	-3.7%	nt	0.9%
CC(=O)N1CCCc2ccc(NS(=O)(=O)c3ccc(C)cc3)cc21	?	25.9µM*	-1.8%	-17.1%	-9.3%	0.7%
CC(=O)Nc1ccc(Nc2nc(C)c([N+](=O)[O-])c(Nc3ccc(NC(C)=O)cc3)n2)cc1	?	6.51µM*	8.1%	-1.0%	3.4%	-0.3%
COc1ccc(NC(=O)c2ccc(-c3nc(CSc4ccc(C)cc4)c(C)o3)cc2)cc1Cl	?	?	5.6%	-0.9%	nt	2.5%
COCCn1c(=O)c(-c2ccccc2)nc2cnc(Nc3cccc(OC)c3)nc21	-6.2%	2.6%	nt	-14.4%	nt	-6.4%
CCC(=O)Nc1cc(-c2nc3ccccc3s2)c(Cl)cc1Cl	-13.1%	-26.6%	4.5%	8.3%	nt	1.9%
CCN1C(=O)C2CCCCN2c2ccc(C(=O)NCCOC)cc21 (centres undefined)	21.5%	5.0%	nt	-9.7%	-13.0%	1.1%
COc1ccccc1CNC(=O)C(C)n1nc(C)n2c(cc3occc32)c1=O (centres undefined)	?	-19.9%	2.2%	?	26.7µM*	-2.7%
COc1ccc(-c2cc(C(=O)N3CCN(C(c4ccccc4)c4ccccc4)CC3)no2)cc1	23.1µM*	?	4.8%	9.9%	-26.5%	-2.6%
Cc1cc(C)cc(NC(=O)C2CCN(S(=O)(=O)c3cccc4nonc34)CC2)c1	-20.6%	-19.4%	4.4%	16.4%	nt	-0.9%
CC1=C(C(=O)OC2CCCC2)C(c2cccc(Cl)c2Cl)CC(=O)N1 (centres undefined)	?	23.1µM*	2.5%	-2.1%	nt	-5.1%
